According to ChEMBL document CHEMBL1201862, “PubChem BioAssay data set” (2004):
Among all 400,000 compounds or so, about 2,100 (0.53%) were called active. Roughly 14% stayed inconclusive and do not appear here. No rule for the calls is given here. Shown is part of a subset that was picked to be rich in actives.

Each molecule was assayed against Ataxin-2 (Homo sapiens) (UniProt Q99700) (assay: qHTS for Inhibitors of ATXN expression.).
Ataxin-2 (Homo sapiens), sequence (Q99700 whole entry): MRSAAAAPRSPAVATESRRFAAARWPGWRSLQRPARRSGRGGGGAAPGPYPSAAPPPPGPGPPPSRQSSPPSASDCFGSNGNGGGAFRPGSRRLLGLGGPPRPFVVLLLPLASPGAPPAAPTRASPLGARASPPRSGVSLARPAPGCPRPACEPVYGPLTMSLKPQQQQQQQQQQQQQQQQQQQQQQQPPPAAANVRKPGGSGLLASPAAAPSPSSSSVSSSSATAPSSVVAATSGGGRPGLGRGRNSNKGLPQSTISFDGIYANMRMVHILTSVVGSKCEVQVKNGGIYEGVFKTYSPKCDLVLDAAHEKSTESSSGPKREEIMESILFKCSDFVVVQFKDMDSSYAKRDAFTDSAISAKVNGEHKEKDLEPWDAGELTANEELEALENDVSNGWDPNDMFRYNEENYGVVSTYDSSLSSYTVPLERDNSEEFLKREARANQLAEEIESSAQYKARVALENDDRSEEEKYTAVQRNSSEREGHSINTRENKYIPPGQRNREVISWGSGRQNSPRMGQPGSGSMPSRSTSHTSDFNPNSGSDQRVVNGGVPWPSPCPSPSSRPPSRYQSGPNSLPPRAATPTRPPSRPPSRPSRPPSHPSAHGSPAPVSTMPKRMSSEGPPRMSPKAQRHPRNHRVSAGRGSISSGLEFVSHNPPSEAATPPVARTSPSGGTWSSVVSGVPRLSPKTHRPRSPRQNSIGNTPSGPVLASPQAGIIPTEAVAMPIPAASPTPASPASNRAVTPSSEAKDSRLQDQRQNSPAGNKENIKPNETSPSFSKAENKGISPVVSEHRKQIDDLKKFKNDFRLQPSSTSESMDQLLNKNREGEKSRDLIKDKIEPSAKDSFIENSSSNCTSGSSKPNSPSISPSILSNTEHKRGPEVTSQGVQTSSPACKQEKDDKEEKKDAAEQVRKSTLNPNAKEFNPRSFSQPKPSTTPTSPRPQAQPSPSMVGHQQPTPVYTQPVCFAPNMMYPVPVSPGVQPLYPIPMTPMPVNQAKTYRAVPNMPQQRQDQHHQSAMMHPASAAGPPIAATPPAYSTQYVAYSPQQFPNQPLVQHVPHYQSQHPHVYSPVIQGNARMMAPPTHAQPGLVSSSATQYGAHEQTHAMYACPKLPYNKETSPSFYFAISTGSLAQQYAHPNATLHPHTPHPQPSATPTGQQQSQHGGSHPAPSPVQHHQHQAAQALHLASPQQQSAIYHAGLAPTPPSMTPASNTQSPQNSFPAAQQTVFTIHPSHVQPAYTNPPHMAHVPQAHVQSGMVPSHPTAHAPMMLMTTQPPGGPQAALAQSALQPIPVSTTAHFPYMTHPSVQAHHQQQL
Assay type: functional
`CCO/C(O)=C(\C#N)c1cc(C)c2ccccc2n1` was tested, and the Potency was “inactive”.
With `O=C(O)CSCC(=O)NCc1c(Cl)cccc1Oc1ccccc1` the Potency was “inactive”.
With `COc1cccc(N2CCc3c(C)nc4ccc(Cl)cc4c32)c1` the Potency was “inactive”.
For `COC(=O)c1c(NC(=O)c2ccc(S(=O)(=O)N3CCCCC3C)cc2)sc2c1CCN(C(C)C)C2` (centres undefined), the Potency was “inactive”.
`CCC/C=C/c1ccc(CN2C(C(C)C)C(=O)N(Cc3cn(CCC4OCCCO4)nn3)CCS2(=O)=O)cc1` (centres undefined) was tested, and the Potency was 22.4 µM (active).
For `CC(C)C[C@H](NC(=O)c1[nH]cnc1C(=O)NCCCCCNC(=O)OC(C)(C)C)C(=O)OC(C)(C)C`, the Potency was 35.5 µM (active).
In the case of `COc1ccc(-n2c(-c3cccc(OC)c3)nc(=S)c3c2CCCC3)cc1`, the Potency is reported as 25.1 µM (active).
`Cc1ccnc(NC(=O)CCC(=O)N(CC(=O)NC2CCCCC2)C2CCCC2)c1` was tested, and the Potency was “inactive”.
`COc1cccc(C=O)c1OCCCOc1cccc2cccnc12` was tested, and the Potency was 39.8 µM (active).
In the case of `Cc1nnc(N/N=C/c2ccc(-c3ccc(Br)cc3)o2)n1N`, the Potency is reported as “inactive”.
For `COc1cc(/C=N/Nc2ccccn2)cc(OC)c1O`, the Potency was “inactive”.
For `O=c1cc(CN2CCN(S(=O)(=O)c3ccc4c(c3)OCCO4)CC2)c2ccc(O)cc2o1`, the Potency was “inactive”.
In the case of `Nc1ccccc1SC(C[N+](=O)[O-])c1ccccc1` (centres undefined), the Potency is reported as 39.8 µM (active).
`Cc1nc(N)c(Br)c(C)c1Br` was tested, and the Potency was “inactive”.
For `CCN(CC)S(=O)(=O)c1cc([N+](=O)[O-])ccc1NNC(=O)Nc1ccc(Cl)c(Cl)c1`, the Potency was 39.8 µM (active).
`O=C(N/N=C/c1cc(Br)c(O)c(Br)c1)c1cc2c(ccc3ccccc32)o1` was tested, and the Potency was “inactive”.
With `Cc1cc(C)cc(NC(=O)COC(=O)[C@@H](NC(=O)c2ccco2)C(C)C)c1` the Potency was “inactive”.
`CCN(CC)c1ccc2cc(-c3nnc(-c4cccc(Cl)c4)o3)c(=O)oc2c1` was tested, and the Potency was “inactive”.
For `CCOc1cccc(NC(=O)c2sc3nc(-c4ccc(F)cc4)ccc3c2N)c1`, the Potency was “inactive”.
In the case of `O=C(NN/C=C1\C(=O)N(c2ccccc2Cl)C(=O)c2ccccc21)c1cccnc1`, the Potency is reported as “inactive”.
For `O=C(CCN1CCCC1Cc1ccccc1)c1ccc2c(c1)OCCO2` (centres undefined), the Potency was 31.6 µM (active).
In the case of `CCCn1c(=O)c(C(=O)Nc2ncccc2O)c(O)c2ccccc21`, the Potency is reported as “inactive”.
With `CCOC(=O)c1cc2c(=O)n3ccccc3nc2n(CCCOC)/c1=N\C(C)=O` the Potency was “inactive”.
In the case of `COc1cc(OC)c2c(OC)cccc2n1`, the Potency is reported as “inactive”.
For `CCOC(=O)C1CCN(Cc2nc3ccc([N+](=O)[O-])cc3c(=O)n2-c2ccc(OC)cc2OC)CC1`, the Potency was “inactive”.
`COc1ccc(-c2nc3ccc(C(=O)NCC(OC)OC)cc3nc2-c2ccc(OC)cc2)cc1` was tested, and the Potency was “inactive”.
`O=C1OCc2ccc(NS(=O)(=O)c3ccc(C(F)(F)F)cc3)cc21` was tested, and the Potency was “inactive”.
For `Cc1cc(NCCCCO)n2c(nc3ccccc32)c1C#N`, the Potency was “inactive”.
For `CCOC(=O)C1=C(O)c2ccccc2C(=O)/C1=C\c1ccc(C)cc1`, the Potency was 39.8 µM (active).
